# Assay outcomes from PubChem.
# A selection: hits, their analogues and other compounds. The true share with any hit is near 2.3%.
# YB-1 expression = YB-1 expression inhibition; U2OS, qRT-PCR YB-1 vs CDIP delta delta Cp, 16 h; hits give high values; zero = DMSO, each unit about twofold; delta delta Cp (YB-1 minus CDIP) (no concentration beside the values); 30,000 tested, 0.37% active; AID 434959;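 active = delta delta Cp rounded down to an integer at or above 3, about 3 SD of DMSO wells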;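 also: higher means less YB-1 transcript or more CDIP transcript relative to DMSO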
# PD-1 reverse act = reversal of PD-1 mediated T-cell inhibition; primary human CD4 T cells, PD-L1 beads, CellTiter-Glo 96 h; activation, % (test concentration not listed); 29,000 tested, under 10 active; AID 2316; call rule not given here;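 also: 0% = median vehicle wells and 100% = positive control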
# ROS inducer = inducers of reactive oxygen species in cancer cells; U2OS ROS induction, H2DCF-DA fluorescence; AID 624156; 46,000 tested, 2% active; ROS induction (% of piperlongumine), % at 10 µM; in the data active = ROS induction above about 79%, passing the limit was not always enough;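 also: 0% = DMSO vehicle median and 100% = reference compound median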
# The depositor's hits bear a star; . = no result given.
SMILES,YB-1 expression,PD-1 reverse act,ROS inducer
COC(=O)c1cc(NC(=O)CSc2nc(C)cc(C)n2)cc(C(=O)OC)c1,.,0,-8
CCc1ccc(-n2nc3cc(C)c(NC(=O)COc4ccccc4[N+](=O)[O-])cc3n2)cc1,.,2,-9
C[C@H](CO)N1C[C@H](C)[C@H](CN(C)C(=O)Nc2ccc3c(c2)OCO3)Oc2ncc(/C=C/c3ccccc3)cc2C1=O,0.45,.,120*
C[C@@H]1O[C@@H](OC[C@H]2O[C@@H](Oc3ccc(O)cc3)[C@H](O)[C@@H](OC(=O)c3ccc(O)cc3)[C@@H]2O)[C@H](O)[C@H](O)[C@H]1O,-0.14,1,-12
COc1ccc(NC(=O)N(C)C[C@H]2Oc3c(NC(=O)C4CC4)cccc3C(=O)N([C@@H](C)CO)C[C@H]2C)cc1,-0.33,0,-12
COc1ccc(S(=O)(=O)N(C)C[C@@H]2OCCCC[C@@H](C)Oc3ccc(NS(=O)(=O)c4cccs4)cc3C(=O)N([C@H](C)CO)C[C@@H]2C)cc1,0.63,-3,115*
COCCOC(=O)N1C(=O)[C@@]2(c3cc(C#CC4=CCCCC4)ccc31)[C@H](C(N)=O)[C@H]1C(=O)O[C@H](c3ccccc3)[C@H](c3ccccc3)N1[C@@H]2c1ccc(O)cc1,-0.044,.,6
O=[N+]([O-])c1ccc(N2CCN(S(=O)(=O)c3ccc(F)cc3)CC2)cc1NCc1cccnc1,.,-1,136*
COc1ccc(C2CC(=O)c3c(O)cc(O[C@@H]4O[C@H](CO[C@@H]5O[C@@H](C)[C@H](O)[C@@H](O)[C@H]5O)[C@@H](O)[C@H](O)[C@H]4O)cc3O2)cc1 (stereo not given in full),0.03,1,1
Cc1noc(C)c1NC(=O)Nc1cccc2c1O[C@@H](CN(C)S(C)(=O)=O)[C@H](C)CN([C@H](C)CO)C2=O,0.07,1,100*
CC1=N/C(=C\c2sccc2C)C(=O)O1,-0.21,0,94*
O=C(/C=C/c1ccccc1)Nc1cccnc1Oc1ccc(F)cc1,.,.,18
Cc1ccc(CSCCC(=O)NC2CCCC(C)C2C)cc1 (stereo not given),.,.,6
N#Cc1c(-c2ccccc2)cc(-c2cccs2)nc1SCS(=O)Cc1ccccc1 (stereo not given),.,.,108*
O=[N+]([O-])c1ccc(N2CCN(S(=O)(=O)c3ccc(Cl)s3)CC2)cc1NCc1ccco1,.,2,36
Cc1oc2c(c1C(=O)NCCc1ccccc1)C(=O)c1ccccc1C2=O,-0.34,0,-11
O=C(CCCCCCC(=O)Nc1ccccc1O)N/N=C/c1ccccc1Br,-0.13,.,-10
CCN1C2=C(C(=O)CCC2)C(c2cccc(O)c2)C2=C1CCCC2=O,-0.065,0,-8
COc1ccc(CN(C)C[C@@H]2Oc3ccc(NC(=O)NC4CCCCC4)cc3CC(=O)N([C@H](C)CO)C[C@H]2C)cc1,6.7*,.,0
C[C@@H]1CN([C@H](C)CO)C(=O)c2cccc(NC(=O)Nc3ccc(F)cc3)c2O[C@H]1CN(C)S(C)(=O)=O,0.18,-1,18
COc1ccc(C#Cc2cnc3c(c2)C(=O)N([C@H](C)CO)C[C@H](C)[C@H](CN(C)S(=O)(=O)c2ccc(C)cc2)O3)cc1OC,0.27,.,140*
CCCOc1ccc(Br)cc1/C=C1\NC(=S)NC1=O,.,.,4
Cc1ccc2nc(SCc3c(C)c(C)cc(C)c3C)[nH]c2c1,.,.,-19
CC(C)NC(=O)N(C)C[C@H]1Oc2ccc(NC(=O)Nc3ccc4c(c3)OCO4)cc2CC(=O)N([C@@H](C)CO)C[C@@H]1C,0.26,-1,-6
CN(CCCC(=O)O)c1nc(-c2ccc(F)cc2)cs1,.,-1,4
SMILES,YB-1 expression,PD-1 reverse act,ROS inducer
C/C=C(\C)C(=O)OC1C(OC(=O)/C=C(/C)CC(=O)O)C2(CO)C(O)CC3(C)C(=CCC4C5(C)CCC(OC6OC(C(=O)O)C(O)C(OC7OC(C)C(O)C(OC8OC(CO)C(O)C(O)C8O)C7O)C6O)C(C)(C)C5CCC43C)C2CC1(C)C (stereo not given),0.75,-39,-24
COc1ccc(NC(=O)Nc2ccc3c(c2)CC(=O)N([C@@H](C)CO)C[C@@H](C)[C@@H](CN(C)C(=O)NC2CCCCC2)O3)cc1,0.44,2,15
C[C@H](CO)N1C[C@H](C)[C@H](CN(C)C(=O)Nc2ccc(F)cc2)Oc2ncc(-c3ccccc3)cc2C1=O,0.11,.,42
COc1ccc(Cn2nnc3c(=O)[nH]c(C4CCCN(S(=O)(=O)c5ccccc5)C4)nc32)cc1 (stereo not given),.,.,139*
COC(=O)CCCCCCC(=O)N/N=C/c1cc(Br)c(O)c(Br)c1,0.2,.,41
CCN(CC)C(=S)Sc1ncnc2sc3c(c12)CCCC3,-0.089,-3,92*
